# According to PubChem BioAssay AID720708 (National Center for Advancing Translational Sciences (NCATS), 2013):
# The whole screen tested about 360,000 compounds, of which about 660 (0.18%) were called active. About 2% were inconclusive and are not listed. Many of the other results were omitted from the sample, so actives are more common in it than they were. A number with no mark means an inactive call. The call rests on the fitted dose curve; in most records, active means well fitted inhibition curve with a large enough effect; inconclusive means small, poorly fitted or top-dose-only effect; inactive means no such curve, though single readings can be large or run the other way.
# Target: Rap guanine nucleotide exchange factor 4 (Homo sapiens) (UniProt Q8WZA2)
# Sequence (Q8WZA2 whole entry, looked up): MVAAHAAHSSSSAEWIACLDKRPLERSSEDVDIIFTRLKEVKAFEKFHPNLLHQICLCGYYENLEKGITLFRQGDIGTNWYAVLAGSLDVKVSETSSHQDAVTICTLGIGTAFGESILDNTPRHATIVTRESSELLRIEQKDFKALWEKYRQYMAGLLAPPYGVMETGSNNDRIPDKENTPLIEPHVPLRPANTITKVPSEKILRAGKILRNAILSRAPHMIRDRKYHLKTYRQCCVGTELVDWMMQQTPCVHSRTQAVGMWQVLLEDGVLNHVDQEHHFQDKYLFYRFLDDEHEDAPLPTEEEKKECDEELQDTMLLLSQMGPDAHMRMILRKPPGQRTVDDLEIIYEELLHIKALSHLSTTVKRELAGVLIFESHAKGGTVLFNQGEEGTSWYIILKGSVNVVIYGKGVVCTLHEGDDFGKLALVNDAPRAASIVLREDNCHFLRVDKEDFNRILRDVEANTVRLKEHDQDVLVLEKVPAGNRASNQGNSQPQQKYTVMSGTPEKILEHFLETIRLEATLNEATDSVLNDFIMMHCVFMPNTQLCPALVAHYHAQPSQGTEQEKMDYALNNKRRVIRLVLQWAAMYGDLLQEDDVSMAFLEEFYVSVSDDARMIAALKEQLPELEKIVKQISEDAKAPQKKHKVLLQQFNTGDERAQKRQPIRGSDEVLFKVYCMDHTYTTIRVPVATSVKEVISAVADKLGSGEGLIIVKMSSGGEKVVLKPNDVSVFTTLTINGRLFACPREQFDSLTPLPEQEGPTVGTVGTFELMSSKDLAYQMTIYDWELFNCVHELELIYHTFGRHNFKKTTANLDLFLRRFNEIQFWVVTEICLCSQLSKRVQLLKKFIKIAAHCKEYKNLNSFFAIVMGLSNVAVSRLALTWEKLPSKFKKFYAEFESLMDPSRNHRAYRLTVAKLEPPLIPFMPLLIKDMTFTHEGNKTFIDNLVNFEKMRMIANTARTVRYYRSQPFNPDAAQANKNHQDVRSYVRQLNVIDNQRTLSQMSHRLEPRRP
# Assay: qHTS for Antagonist of cAMP-regulated guanine nucleotide exchange factor 2 (EPAC2): primary screen; further: nearly all actives have a fitted effect of over 45% in size
# Settings: EPAC2 GEF exchange of Rap1B-BODIPY-GDP, fluorescence; series mostly up to 114 µM; activity, negative = inhibition: at the top concentration
# On the % scale 0 is the no-effect control and ±100 the full control effect; potency means the concentration at half of the fitted maximal effect.
Structure (SMILES),"activity, negative = inhibition",Potency
Cc1ccc(NC(=O)CSc2nc(=O)n(CCN(C)C)c3c2CCCC3)c(C)c1,7.61%,–
CN(CC1CCCO1)S(=O)(=O)c1ccc(C(=O)Nc2ccc([N+](=O)[O-])cc2)cc1 (centres undefined),-8.12%,–
Oc1c(Cl)cc(Cl)c(Cl)c1Cc1c(O)c(Cl)cc(Cl)c1Cl,–,31.6 µM (active)
CCc1c(C)nc2c(OC)cccc2c1Cl,5.13%,–
Cc1ccc2nc(NC(=O)CSc3nc(=O)n(CCCN(C)C)c4c3CCC4)sc2c1,–,79.4 µM (active)
CCCCNC(=O)OC(C)CNC(=O)OC (centres undefined),-0.338%,–
COc1ccc(N(C)S(=O)(=O)c2cccc3nsnc23)cc1,-26%,–
O=c1nc(N/N=C/c2ccco2)cn[nH]1,-1.92%,–
CC(C)c1ccc(NC(=O)CCN2C(=O)c3ccc([N+](=O)[O-])cc3C2=O)cc1,4.46%,–
Cc1ccc(Cl)cc1N1CCN(C(=O)c2cccc3c(=O)c(C)c(-c4ccccc4)oc23)CC1,–,12.6 µM (active)
COc1cccc2c(N/N=C/c3ccco3)cc(C)nc12,–,12.6 µM (active)
Cc1cc(C)c2cc(C#N)c(N3CCNCC3)nc2c1,10.8%,–
COc1cc(N)c(Cl)cc1C(=O)OCC(=O)c1ccc2c(c1)NC(=O)CO2,-6.76%,–
Cc1csc(NC(=O)CSc2nc(=O)n(CCCN(C)C)c3c2CCC3)n1,-1.23%,–
CCOCCCNC(=O)Cc1cc(=O)[nH]c(=O)[nH]1,12.4%,–
O=C(c1cc(S(=O)(=O)N2CCOCC2)ccc1Cl)N1CCOCC1,2.76%,–
COC(=O)[C@]12CCCCC=C1N(CCC1=CCCCC1)C(=O)[C@H](CC(=O)N1CCSCC1)C2,9.02%,–
CCCc1nn2c(=O)cc(CSCC(=O)Nc3cccc(C)c3)nc2s1,6.1%,–
CCOCCCNC(=O)C(NC(=O)Cc1c[nH]c2ccccc12)c1ccc(OC)cc1 (centres undefined),-0.765%,–
CC(C)C[C@H]1CN([C@@H](CC(C)C)CN2CCC[C@@H]2CN2C(=O)C(=O)NC[C@@H]2Cc2ccccc2)C(=O)C(=O)N1CCc1ccccc1,-25.2%,–
CCC(=O)NC(Nc1cc(C)ccn1)(C(F)(F)F)C(F)(F)F,-5.15%,–
CC1CCCN(C(C(=O)Nc2ccc(C(C)C)cc2)c2ccc3c(c2)OCO3)C1 (centres undefined),11.7%,–
CCN(CC)S(=O)(=O)c1cc([N+](=O)[O-])ccc1NNC(=O)Nc1ccccc1,-11.5%,–
COc1c(F)c(F)c(-c2csc(N)n2)c(F)c1F,1.67%,–
COCc1cccc(-c2csc(C(O)c3ccc(F)cc3)n2)c1 (centres undefined),-6.83%,–

Structure (SMILES),"activity, negative = inhibition",Potency
CCOCCCNc1c(CC)c(C)c(C#N)c2nc3ccccc3n12,-11.1%,–
Cc1cccc(N2CCN(C(=O)c3cnn4c(C(F)F)cc(-c5ccccc5)nc34)CC2)c1C,-2.11%,–
CCN(c1ccccc1)S(=O)(=O)c1ccc2[nH]c(=O)[nH]c2c1,-7.42%,–
COc1ccccc1N1CCN(C(=O)c2cc(=O)c3cc(C)cc(C)c3o2)CC1,3.53%,–
CCc1nn(CCCC(=O)Nc2ccc(C)c(C)c2)c(=O)c2cc3occc3n12,-2.6%,–
COC(=O)c1cc2c(N)c(C(=O)c3ccc(Cl)cc3)sc2nc1C(OC)OC,–,79.4 µM (active)
COc1ccccc1NC(=O)N1CCCC1C(=O)NCc1cccs1 (centres undefined),0.017%,–
C=C1C2C[C@H](O)C(C)(C)[C@@]2(O)[C@H](O)C[C@]23C[C@@](C)(O)[C@H](CC[C@H]12)[C@H]3O (some centres undefined),-2.34%,–
O=C(NCCCn1ccnc1)/C(=C\c1ccccc1F)NC(=O)c1ccccc1,-3.25%,–
NC(=O)NC(=O)C(OC(=O)CCNS(=O)(=O)c1ccccc1)c1ccccc1 (centres undefined),-9.11%,–
O=C(OCC(=O)N1CCCCCC1)c1cnc(Cl)c(Cl)c1,-8.72%,–
Cc1ccc(C(=O)Nc2c(-c3ccccc3)[nH][nH]c2=O)cc1,-23.4%,–
N#C/C(C(=O)N1CCOCC1)=C1/SC(Cc2ccc(F)cc2)C(=O)N1c1ccccc1 (centres undefined),8.88%,–
CCCCCC1CCC(c2nnc(SCC(C)=O)o2)CC1 (centres undefined),8.05%,–
CN(C)c1ccc(NC(=O)c2ccncc2)c2ccccc12,4.4%,–
CC(=O)OCC(C)n1c(=O)c2ccccc2n1C(C)=O (centres undefined),2.88%,–
COc1ccc(Oc2cn[nH]c2-c2ccc(OC)cc2O)cc1,–,56.2 µM (active)
O=C(Nc1ccccc1-c1nnn(CC(=O)N2CCCc3ccccc32)n1)c1cccc(Cl)c1,-0.482%,–
COc1ccc(S(=O)(=O)N[C@@H]2C=C[C@@H](CC(=O)N3CCc4ccccc4C3)O[C@@H]2CO)cc1,-5.82%,–
Cc1ccc(Cc2c(-c3ccc(Cl)cc3)nc3c4ccccc4ccn23)cc1,4.4%,–
COc1ccccc1C(CNC(=O)c1ccc(C)c(S(=O)(=O)N2CCCCC2)c1)N(C)C (centres undefined),–,inactive
CC1(C(=O)NCc2ccco2)Cc2c(-c3ccc4c(c3)OCO4)ccnc2O1 (centres undefined),-0.756%,–
O=C(c1ccc[nH]c1=S)N1CCN(S(=O)(=O)c2ccc(Br)cc2Cl)CC1,-5.45%,–
CCC(C(=O)NC1CCCC1)N(C(=O)c1snc(C(N)=O)c1N)c1ccc2c(c1)OCCO2 (centres undefined),-3.82%,–
